# High-throughput results as filed in PubChem.
# This is a sample that favours compounds with a hit; in the whole collection about 4.6% have one here.
# GAA850 FXN act = increases GAA850 frataxin promoter reporter activity; HEK293 lucGAA850 FXN promoter luciferase reporter, 24 h; percent of 10 µM SAHA response; activation, % at 6 µM; hit rate 0.56% among 360,000; AID 540364;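 active means activation above the average of all compounds screened plus 3 SD, cutoff fixed separately per campaign, cut at about 7.5% in these data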;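 further: 0% = DMSO wells and 100% = 10 µM SAHA wells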
# HSF-1 act = increases HSF-1 driven luciferase reporter signal | NIH3T3-HGL HSF-1 luciferase reporter, MG132, 8 h; 100% = twice DMSO control signal | activation, % at 9 µM | hit rate 1.7% among 300,000;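 active means mean replicate activation of at least 50% with a set share of replicates each reaching 50%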;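 further: 0% = median of the neutral control wells and 100% = twice that signal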
# AHR activator = activators of human aryl hydrocarbon receptor. P35869. AHR-responsive luciferase reporter cells, luminescence. activation, % at 5 µM. hit rate 2.5% among 320,000; in the data active means activation above about 47%;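 further: 0% = vehicle wells and 100% = reference agonist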
# Target sequence (P35869 whole entry, looked up): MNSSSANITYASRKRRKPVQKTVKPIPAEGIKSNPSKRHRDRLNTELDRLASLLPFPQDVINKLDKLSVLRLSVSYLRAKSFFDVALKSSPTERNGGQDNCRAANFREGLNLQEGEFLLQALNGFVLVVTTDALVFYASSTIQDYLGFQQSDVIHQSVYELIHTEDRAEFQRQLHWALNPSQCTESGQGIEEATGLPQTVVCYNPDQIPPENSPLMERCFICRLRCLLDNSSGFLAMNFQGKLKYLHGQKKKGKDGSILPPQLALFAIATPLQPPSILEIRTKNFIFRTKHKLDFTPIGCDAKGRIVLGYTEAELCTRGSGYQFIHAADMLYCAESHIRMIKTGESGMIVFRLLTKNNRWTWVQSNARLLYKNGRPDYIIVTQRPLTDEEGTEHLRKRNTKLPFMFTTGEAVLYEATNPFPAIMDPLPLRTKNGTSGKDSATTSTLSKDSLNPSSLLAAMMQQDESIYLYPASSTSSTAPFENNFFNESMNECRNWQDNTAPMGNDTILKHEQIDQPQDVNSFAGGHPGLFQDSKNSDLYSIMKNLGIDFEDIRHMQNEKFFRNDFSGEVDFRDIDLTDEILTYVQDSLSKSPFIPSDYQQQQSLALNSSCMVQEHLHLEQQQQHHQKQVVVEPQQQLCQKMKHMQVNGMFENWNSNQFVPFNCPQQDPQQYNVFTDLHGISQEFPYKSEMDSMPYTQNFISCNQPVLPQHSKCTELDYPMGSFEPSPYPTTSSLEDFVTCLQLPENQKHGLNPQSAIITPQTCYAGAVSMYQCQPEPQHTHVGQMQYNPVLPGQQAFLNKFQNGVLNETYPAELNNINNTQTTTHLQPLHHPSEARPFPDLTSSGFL
# HSF1 inhib = HSF1 inhibition | activity change, negative = inhibition, % at 7.5 µM (by protocol) | hit rate 0.77% among 300,000 | NIH3T3-HGL HSE-luciferase, MG132-induced, luminescence 8 h; stronger effect = lower value;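 active means more than half of replicate wells show activity change below -50%, luminescence cut by over half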;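 further: luciferase reports HSF-1 transcriptional activity via heat shock element; 0% = median of DMSO wells and -100% = zero luminescence signal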
# Starred values were filed as active, the others as inactive; ? = inconclusive; nt = no result given.
SMILES,GAA850 FXN act,HSF-1 act,AHR activator,HSF1 inhib
CC(=O)NC(=S)Nc1ccc(-c2nc3ccc(C)cc3s2)cc1,2.2,nt,-0.5,nt
Nc1ccc(S(N)(=O)=O)cc1N,5.6,27.4,114.6*,17.9
CCCCN1C=CC(=C2C(=O)c3ccccc3C2=O)C=C1,-13.2,-86.7,-14.1,-82.5*
O=C(COC(=O)C1CCC1)Nc1ccc(Oc2ccccc2)cc1,-1.0,52.3*,0.1,15.1
Nc1ccc(C#Cc2c(-c3ccsc3)oc3ccc(N4CCOCC4)cc23)cc1,6.1,-19.2,70.3*,-9.7
O=C(CNC(=S)N(CCCN1CCOCC1)Cc1cccs1)NCc1ccccc1Cl,-1.1,-77.3,1.8,-70.5*
O=C(N/N=C1\C/C(=N\NC(=O)c2ccncc2)c2ccccc21)c1ccncc1,-0.2,18.1,55.8*,10.4
OCCC1CN(C2CCSCC2)CCN1C1CCCC1 (configuration not stated),0.6,-10.0,-2.1,0.0
CC1(C(=O)NS(=O)(=O)c2cccc(Cl)c2)CCN1C(=O)C1CC1 (configuration not stated),-0.7,nt,nt,nt
O=C(Nc1cccc(Cl)c1)N(Cc1nc2ccccc2c(=O)[nH]1)C1CCCC1,-1.4,54.4*,8.6,17.5
COc1cccc(C(=O)N/N=c2\sc3ccccc3n2C)c1,0.9,81.1*,72.5*,43.6
Cc1ccc(C(=O)Nc2nc3ccc(S(C)(=O)=O)cc3s2)s1,3.5,23.8,0.7,19.0
COc1ccc(Br)cc1CNC(=O)CCN1C(=O)COc2ccccc21,-1.3,-74.5,13.0,-67.5*
CC(C)(C)c1csc(SCC(=O)Nc2ccc(Cl)cn2)n1,-0.5,2.1,-2.1,0.1
CCn1cnc2cc(NCc3nc4ccccc4n3Cc3ccccc3)ccc21,-3.1,-51.4,73.1*,-43.6
O=C(NCCN1CCN(C(=O)c2ccc(Br)cc2)CC1)c1ccc(Br)cc1,0.9,67.8*,4.3,42.5
CCOC(=O)C1(CCOc2ccccc2)CCN(Cc2cccc(F)c2)CC1,-0.6,0.9,-2.2,1.8
O=[N+]([O-])c1ccccc1N/N=C/c1ccc2c(c1)OCO2,5.5,65.4*,nt,44.3
O=C(Nc1ccc(F)c(Cl)c1)c1nsc(Cl)c1Cl,3.0,42.6,30.4,29.3
Nc1ccccc1-c1nnc(-c2ccccc2N)n1N,2.6,12.1,48.2*,8.6
CCOc1ccccc1NC(=O)c1oc2ccccc2c1NC(=O)C1CCCO1 (configuration not stated),-0.1,21.3,49.2*,-0.5
CC(=O)Nc1c(-c2ccc(F)cc2)nc2ccccn12,1.3,3.0,-0.8,-6.8
Cc1ccccc1-c1nc2cc(NC(=O)C3CC3)ccc2o1,3.7,90.9*,-7.3,58.8
Cc1nc2scc(-c3cccs3)c2c(=O)[nH]1,1.9,-9.6,-0.8,-4.3
Cc1ccc(C(NC(=O)/C=C\c2ccc3c(c2)OCO3)C(=O)Nc2ccc3c(c2)OCO3)cc1 (configuration not stated),-1.0,99.0*,2.5,39.0
SMILES,GAA850 FXN act,HSF-1 act,AHR activator,HSF1 inhib
CCOC(=O)N/N=C\c1ccccc1OC/C=C/c1ccccc1,3.6,55.5*,nt,23.5
Cc1ccc(S(=O)(=O)C2(C(=O)NCc3ccc4c(c3)OCO4)CC2)cc1,-1.8,-17.7,30.6,-3.4
CC1CC(C)CN(c2ncnc3c2cnn3-c2ccc(Cl)cc2)C1 (configuration not stated),-7.2,-54.3,-4.9,-52.0*
O=[N+]([O-])c1cccc(-c2nnc(-c3ccccc3)o2)c1,4.3,-83.6,32.6,-78.1*
COc1cc2c(cc1NC(=O)COC(=O)[C@@H](NS(=O)(=O)c1ccccc1)C(C)C)oc1ccccc12,-2.8,89.6*,43.6,32.1
COC(=O)c1ccc2c(c1)SC1=C(CCCC1=O)N2,1.6,-6.1,59.5*,-5.0
O=c1nc2sc3ccccc3n2c(=O)n1-c1ccc(Cl)cc1,2.1,5.1,51.8*,9.0
O=C(N/C(=C\c1ccc(Br)cc1)c1nc2ccccc2[nH]1)c1ccco1,2.3,6.1,75.0*,-0.1
Cc1nn(CCCC(=O)Nc2cc(Oc3ccccc3)cc([N+](=O)[O-])c2)c(C)c1[N+](=O)[O-],4.1,13.7,1.1,2.0
CCOC(=O)N/N=C\C=C\c1ccc2c(c1)OCO2,2.4,19.7,49.5*,11.2
Cc1ccccc1NC(=O)CC(C)S(=O)(=O)c1ccc2c(c1)NC(=O)CO2 (configuration not stated),1.6,62.0*,2.8,17.1
Cn1/c(=N/NC(=O)c2ccccc2F)sc2ccccc21,5.5,26.5,69.9*,18.4
Cn1c(=N)n(CC(=O)c2ccc(Br)s2)c2ccccc21,5.5,-34.6,71.2*,-26.2
O=C(NCc1ccc(Cl)cc1Cl)Nc1ccccc1,5.6,71.5*,4.3,38.4
CCN(CC)C(=O)N1c2ccccc2CC(N(CC)CC)c2ccccc21 (configuration not stated),-1.3,-10.0,1.1,1.5
O=C(Nc1ccc2ncccc2c1)c1cccc(Br)c1,6.1,?,0.2,30.4
Cc1ccccc1NP1(=O)OCCCN1Cc1ccccc1Cl (configuration not stated),-1.2,nt,nt,nt
COc1ccc(CCN(C)Cc2c(O)ccc3cc(Br)ccc23)cc1OC,-0.2,203.9*,0.8,164.3
O=C(c1cnn2c(C(F)F)cc(-c3ccccc3)nc12)N1CCc2ccccc2C1,2.0,13.9,0.8,7.2
CCOC(=O)C1=NOC2C3CC(C12)C1C(=O)N(CCc2ccc(OC)c(OC)c2)C(=O)C31 (configuration not stated),0.6,-78.6,1.0,-70.8*
CCn1c2ccccc2c2cc(NC(=O)c3ccc(=O)oc3)ccc21,1.9,14.5,57.6*,-0.9
COc1cc(OC)c(OC)cc1/C=C/c1cc(C(=O)O)c2ccccc2n1,3.7,-0.7,1.7,-5.7
O=C(NCCc1ccc(F)cc1)Nc1ccc2c(c1)OCO2,4.0,21.8,40.5,-0.2
CNC(=S)NNC(=O)c1oc2nc(-c3ccccc3)cc(C)c2c1N,2.4,2.9,56.2*,-2.2
COC(=O)CSc1nc2cc(OC)ccc2cc1C#N,4.1,58.0*,5.0,30.7
SMILES,GAA850 FXN act,HSF-1 act,AHR activator,HSF1 inhib
CC[C@H]1C/C=C\Cc2ccccc2[C@H](C(=O)C[C@@H](O)CC(C)=O)OC1=O,-0.6,nt,-0.4,nt
O=C(CSc1nc2c(sc3ccccc32)c(=O)n1CCc1ccccc1)NCc1ccco1,3.2,8.2,3.3,4.7
CCOC(=O)NC(=O)CSc1ccc(C)cc1C,-0.1,-5.7,1.1,-9.1
CCCc1ccc(C(=O)NC(=O)c2ccccc2O)cc1,0.4,2.1,14.0,-3.4
CCN(CC)C(=O)CSc1ncnc2c1cnn2Cc1ccccc1,-1.0,21.8,37.5,4.3
C#CCNC(=O)C1=C[C@H](C2CCCCC2)C[C@H](OCc2ccc(CO)cc2)O1,2.6,-8.3,0.0,11.7
O=C(CN(CC1CCCO1)C(=O)CNS(=O)(=O)c1ccc(F)cc1)NC1CCCC1 (configuration not stated),1.0,62.5*,-0.5,21.0
N#Cc1cccc(-n2nnnc2-c2ccc3c(c2)OCO3)c1,4.7,15.2,56.8*,6.2
